# Rows were chosen to be rich in hits. Some 4.3% of all compounds tested hit in one or more screens of this group.
# GLP1R ag: agonists of human GLP-1 receptor; HEK293 GLP-1R CRE-luciferase, luminescence, 4-6 h; cells express a hypersensitive GLP-1R form; Potency, µM (highest dose often 45.6 µM), actives largely listed as activators; hit rate 0.007% among 380,000
# Target sequence (P43220 whole entry, looked up): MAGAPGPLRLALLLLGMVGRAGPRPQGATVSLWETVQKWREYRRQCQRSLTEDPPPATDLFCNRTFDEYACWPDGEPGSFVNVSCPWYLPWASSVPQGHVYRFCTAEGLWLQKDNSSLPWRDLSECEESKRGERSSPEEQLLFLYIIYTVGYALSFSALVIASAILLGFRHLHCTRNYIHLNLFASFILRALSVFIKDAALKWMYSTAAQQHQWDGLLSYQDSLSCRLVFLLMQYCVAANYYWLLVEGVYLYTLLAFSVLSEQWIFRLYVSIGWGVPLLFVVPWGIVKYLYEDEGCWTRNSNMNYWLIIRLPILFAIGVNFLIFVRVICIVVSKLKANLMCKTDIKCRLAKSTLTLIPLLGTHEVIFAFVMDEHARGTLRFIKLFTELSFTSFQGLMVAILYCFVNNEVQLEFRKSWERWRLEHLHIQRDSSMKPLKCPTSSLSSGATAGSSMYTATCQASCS
# GLP1R inv ag: acts as inverse agonist at human GLP-1 receptor | Potency, µM (doses to about 38.3 µM), actives largely listed as inhibitors | hit rate 1.6% among 410,000 | HEK293 GLP-1R CRE-luciferase, luminescence, 24 h; GLP-1R form is constitutively active | P43220; also: nearly all actives have a fitted effect of over 55% in size
#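 Stable HEK293 clone (constitutively active GLP-1R + cAMP-response luciferase); 200 cells/uL plated, 12 h pre-culture, compound 24 hr, 37 deg C/5% CO2; detection reagent 12 min RT; luminescence.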
# DRD3 antagonist: D3 dopamine receptor (human) antagonism; P35462; D3R cells, DiscoveRx beta-arrestin luminescence, antagonist mode; active compounds read low; max response, negative = inhibition, %; hit rate 2.5% among 360,000; AID 652054; in the data active = max response below about -50%; inconclusive = no clear call, values can overlap the other calls
#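 Cells plated overnight at 1500 cells/well, then exposed to library compounds with dopamine controls for 90 minutes at 37 degrees C. DiscoveRx reagent added for 30–60 minutes at room temperature; luminescence read, quantitative HTS format.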
# D3 ag: activates the human D3 dopamine receptor; AID 652048; max activation, %; hit rate 0.58% among 410,000; D3R DiscoveRx beta-arrestin cells, luminescence, 90 min; in the data active = max activation above about 30%
#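 Agonist mode: compounds and dopamine controls were applied to plated cells for 90 min at 37 degrees C after an overnight attachment at 1500 cells/well. Luminescent read-out followed 30 - 60 minutes at room temperature with DiscoveRx detection reagent.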
# Numbers stand for hits; – = inactive; ? = inconclusive; · = no result given. Unless noted, calls follow the shape of the dose curve; as a rule, active = well fitted curve in the direction sought with a large enough effect; inconclusive = small, poorly fitted or top-dose-only effect, or another doubt; inactive = no such curve, though single readings can be large; an effect the other way counts as inactive or inconclusive.
SMILES,GLP1R ag,GLP1R inv ag,DRD3 antagonist,D3 ag
Cc1ccc(S(=O)(=O)Nc2cc3c(cc2NCc2ccccc2)n(C)c(=O)n3C)c(C)c1,·,–,·,–
CN(C)c1ccc(NC(=O)CSC2=Nc3ccccc3C3=NC(CCC(=O)NCc4cccs4)C(=O)N23)cc1 (centres undefined),·,5.62µM,·,–
O=C(CC(C(=O)c1ccccc1)c1ccccc1)c1ccccc1 (centres undefined),–,10µM,–,–
CCOC(=O)Cn1nc(Cc2ccccc2)c2ccccc2c1=O,–,?,–,–
COc1ccc(NS(=O)(=O)c2ccc3[nH]c(=O)ccc3c2)cc1OC,·,–,·,–
CC1Sc2ccccc2N(Cc2ccccc2)C1=O (centres undefined),–,–,–,–
CCOc1cccc(C(=O)N(Cc2ccc(F)cc2)C2CCS(=O)(=O)C2)c1 (centres undefined),–,–,–,38
Cc1ccc(Cn2c(CO)cnc2SCC(=O)Nc2cccc(F)c2)cc1,–,–,·,–
CCOC(=O)Cc1cc(-c2ccccc2)nc2ccc3ccccc3c12,–,?,–,–
COc1cc(CNCCO)cc(Cl)c1OCc1ccc(Cl)cc1Cl,–,?,–,–
COCCNCCCOc1ccc(Br)cc1Cl,–,–,-77.6,–
Cc1oc(-c2cccc(Cl)c2)nc1CSc1nc2c(c(=O)[nH]1)CCC2,–,–,–,–
CCOc1c2ccc(C(=O)NCc3ccc4c(c3)OCO4)cc2nn1CC,–,–,-52.5,–
CN(Cc1ccc(C#CCCO)cc1)CC1CCCN(CCc2ccc(Cl)cc2)C1 (centres undefined),–,?,–,–
CN(C)S(=O)(=O)c1ccc(S(=O)(=O)Nc2ccc3c(c2)oc2ccccc23)cc1,–,–,–,–
COc1ccc(CN2CCN(Cc3nc4ccccc4s3)CC2CCO)c(C)c1C (centres undefined),–,7.9µM,–,–
COc1ccc(CNn2c(-c3cccs3)nc3ccccc3c2=O)cc1OC,–,10µM,–,–
COC(=O)NCC(c1ccco1)N1CCN(c2ccc(F)cc2)CC1 (centres undefined),–,–,–,–
Cc1ccc(-c2cc(C(=O)Nc3nccs3)c3ccccc3n2)o1,–,10µM,–,–
CCCCCCCC(=O)CC[C@H]1[C@@H](C/C=C/CCCC(=O)OC(C)C)[C@@H](O)C[C@H]1O,–,·,·,·
S=c1[nH]nc(C2CCCCC2)n1/N=C/c1ccncc1,–,1.8µM,–,–
CCSc1ncc(Cl)c(C(=O)Nc2c(C(=O)Nc3ccc(Cl)cc3)oc3ccccc23)n1,·,–,·,–
Cc1ccc2c(c1)c1c(c(=O)n(-c3ccccc3)c(=O)n1Cc1ccccc1C)n2C,–,–,·,–
O=C(CCN1C(=O)c2ccccc2C1=O)NCc1ccco1,–,–,–,–
CCc1nnc(NC(=O)CN2CCN(Cc3cccc(Cl)c3)CC2)s1,–,?,-51.9,–
SMILES,GLP1R ag,GLP1R inv ag,DRD3 antagonist,D3 ag
Cc1ccccc1OCCCCCCN1CCNCC1,–,2.2µM,–,–
Cc1ccc(NC(=O)CN2C(=O)CSc3ccc(S(=O)(=O)N(C)C)cc32)cc1C,·,–,·,–
CC(=O)Nc1cccc(-c2ccnc3c2CC(C(=O)Nc2ccc4c(c2)OCO4)O3)c1 (centres undefined),–,?,-54.9,–
CCCN(CC(=O)Nc1ccccc1C)C(=O)c1ccc(N2CCCC2)c([N+](=O)[O-])c1,–,–,–,–
COc1cc(/C=C2/C(=O)CNC2=O)ccc1O,–,–,–,–
Cc1nc2ccc(NC(=O)c3cccc(S(=O)(=O)N(C)c4ccccc4)c3)cc2s1,–,5.6µM,–,–
CS(=O)(=O)c1ccc(C(=O)OCC(=O)NCc2cccs2)cc1[N+](=O)[O-],–,?,-60,–
COc1ccc(S(=O)(=O)N(CC(=O)Nc2cc(C)cc(C)c2)c2ccc(Cl)cc2)cc1,–,–,·,–
COc1ccccc1NC(=S)NCC1CCCCC1,–,10µM,–,–
CCC(=O)Nc1cccc(-c2ccc(N3CCC(C)CC3)nn2)c1,–,–,–,–
COc1cccc2c1C1COC3C4CC(C(=O)O)C(C(C2)N13)N4C (centres undefined),–,4µM,–,–
O=C(CCN1C(=O)c2cccc3cccc(c23)C1=O)NCc1ccco1,–,–,–,34.4
Cc1ccc(OCCCCCN2CCOCC2)cc1,–,–,–,–
COC(=O)C1=C(C)N(c2ccc(OC)cc2)C(C)=C(C(=O)OC)C1c1ccccc1,–,8.9µM,–,–
Cc1[nH]c2ccc(F)cc2c1CCN(Cc1cccnc1)C(=S)Nc1cccc(F)c1,–,10µM,–,–
CCOc1ccc(C2C(C(N)=O)=C(C)Nc3nc(SCc4ccccc4F)nn32)cc1 (centres undefined),–,–,·,–
O=[N+]([O-])c1ccc(N2CCN(Cc3ccccc3)CC2)c2c1no[n+]2[O-],–,?,-74,–
COc1ccccc1N1CCN(Cc2cc3c(cc2Br)OCCO3)CC1,–,?,-76,–
CC1(c2ccc(OC(F)F)cc2)NC(=O)N(CC(=O)Nc2ccc(OC(F)F)cc2)C1=O (centres undefined),–,10µM,–,–
Cc1ccc(N(CC(=O)Nc2ccc(Cl)cc2)S(=O)(=O)c2cccc3nonc23)cc1,–,10µM,·,–
Cc1oc(-c2ccccc2F)nc1CS(=O)(=O)CC(=O)NCCc1ccc(Cl)cc1,–,–,·,–
S=c1[nH]nc(-c2ccccc2)n1/N=C/C=C/c1ccco1,–,–,–,–
COc1ccccc1NC(=S)NNC(=O)c1ccc(O)cc1,–,–,-82.7,–
CCOc1cccc(C2c3[nH]c4ccccc4c3CCN2C(=O)c2ccccc2F)c1 (centres undefined),·,5.6µM,·,–
O=S(=O)(NC1c2cccc3cccc(c23)C1N1CCNCC1)c1ccccc1 (centres undefined),–,10µM,–,–
SMILES,GLP1R ag,GLP1R inv ag,DRD3 antagonist,D3 ag
Cc1cc(NC(=O)CCC(=O)N(CCC(C)C)C(C(=O)NCC2CCCO2)c2ccccc2C)no1 (centres undefined),–,–,–,40.7
NNC(=O)CN1C(c2ccc(Br)cc2)=Nc2ccc(Br)cc2C1c1ccccc1 (centres undefined),–,?,-55,–
Cn1c(=O)c2c(-c3ccccc3)n(-c3cccc(C#N)c3)cc2n(C)c1=O,·,–,·,–
Cc1ccc(C)c(S(=O)(=O)N/N=C/c2ccc(C(=O)O)cc2)c1,–,–,–,–
Cc1ccc(NCc2nnc(SCCN3CCCCC3)n2CC2CCCO2)c(C)c1 (centres undefined),–,?,-54,–
COc1ccc(C(C)(C)C)cc1NC(=O)COC(=O)c1cnc(C)cn1,–,–,-64.7,–
